Data from PubChem BioAssay (NCATS).
“And” between values parts separate entries of the source, which are not always exact repeats. Identical values can stand only once. Inconclusive results are not listed. The source made the active and inactive calls. Unless noted, calls come from the whole dose curve.

Columns and labels:
[1] = qHTS for Inhibitors of the Functional Ribonucleoprotein Complex (vRNP) of Lassa (LASV) Arenavirus: LASV Primary Screen - GLuc reporter signal (AID 1347082; calls by dose curve; tested in HEK293 reporter line; note: series mostly up to about 57 µM; nearly all actives have a fitted effect of over 60% in size)
[2] = qHTS for Inhibitors of the Functional Ribonucleoprotein Complex (vRNP) of Lassa (LASV) Arenavirus: Viability assay - alamar blue signal for LASV Primary Screen (AID 1347083; calls by dose curve; tested in HEK293 reporter line; note: nearly all actives have a fitted effect of over 80% in size; note: potency is the fitted concentration of half-maximal effect)
[3] = qHTS for Inhibitors of the Functional Ribonucleoprotein Complex (vRNP) of Lymphocytic Choriomeningitis Arenaviruses (LCMV): Viability assay - alamar blue signal for LCMV Primary Screen (AID 1347085; calls by dose curve; tested in HEK293 reporter line; note: nearly all actives have a fitted effect of over 80% in size; note: potency is the fitted concentration of half-maximal effect)
[4] = target: Nucleoprotein (Lymphocytic choriomeningitis virus (strain Armstrong)) (UniProt P09992); test: qHTS for Inhibitors of the Functional Ribonucleoprotein Complex (vRNP) of Lymphocytic Choriomeningitis Arenaviruses (LCMV): LCMV Primary Screen - GLuc reporter signal (AID 1347086); note: nearly all actives have a fitted effect of over 70% in size; note: potency is the fitted concentration of half-maximal effect

Measured: Potency

Chain of Nucleoprotein (Lymphocytic choriomeningitis virus (strain Armstrong)) (P09992 whole entry, looked up): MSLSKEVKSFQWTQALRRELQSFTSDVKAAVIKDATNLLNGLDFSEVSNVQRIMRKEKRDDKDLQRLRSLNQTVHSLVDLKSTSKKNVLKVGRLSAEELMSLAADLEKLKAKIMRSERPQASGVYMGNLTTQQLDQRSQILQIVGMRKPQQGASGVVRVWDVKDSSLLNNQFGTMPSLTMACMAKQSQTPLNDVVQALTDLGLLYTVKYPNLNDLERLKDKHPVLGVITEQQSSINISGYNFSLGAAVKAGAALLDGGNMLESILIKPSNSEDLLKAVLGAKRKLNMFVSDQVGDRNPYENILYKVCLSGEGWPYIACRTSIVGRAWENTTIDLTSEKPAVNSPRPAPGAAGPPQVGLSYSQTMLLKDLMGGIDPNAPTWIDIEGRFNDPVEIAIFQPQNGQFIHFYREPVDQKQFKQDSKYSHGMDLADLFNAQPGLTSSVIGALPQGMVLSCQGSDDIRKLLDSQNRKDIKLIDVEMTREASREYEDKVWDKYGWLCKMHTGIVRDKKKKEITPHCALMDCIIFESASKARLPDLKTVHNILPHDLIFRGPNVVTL

CC[C@]1(O)C[C@H]2CN(CCc3c([nH]c4ccccc34)[C@@](C(=O)OC)(c3cc4c(cc3OC)N(C=O)[C@H]3[C@@](O)(C(=O)OC)[C@H](OC(C)=O)[C@]5(CC)C=CCN6CC[C@]43[C@@H]65)C2)C1
inactive: [1]
active: [2] 0.0153 µM | [3] 0.0061 µM | [4] 0.0153 µM

CN(C)CCOC(c1ccc(Cl)cc1)c1ccccn1 (stereo not drawn)
inactive: [1] | [2] | [3] | [4]

NC(=O)C(c1ccccc1)(c1ccccc1)[C@@H]1CCN(CCc2ccc3c(c2)CCO3)C1
inactive: [1] | [2] | [3] | [4]

CC(=O)O[C@]1(C(C)=O)CC[C@H]2[C@@H]3C=C(Cl)C4=CC(=O)[C@@H]5C[C@@H]5[C@]4(C)[C@H]3CC[C@@]21C
inactive: [1] | [2] | [3] | [4]

Cc1onc(-c2c(Cl)cccc2Cl)c1C(=O)N[C@@H]1C(=O)N2[C@@H]1SC(C)(C)[C@@H]2C(=O)O
inactive: [1] | [2] | [3] | [4]

O=C(O)CCNC(=O)c1ccc(N=Nc2ccc(O)c(C(=O)O)c2)cc1
inactive: [1] | [2] | [3] | [4]

CN1CCN(CCCN2c3ccccc3Sc3ccc(C(F)(F)F)cc32)CC1
inactive: [1] | [2] | [3] | [4]

CCC[C@H](N[C@@H](C)C(=O)N1[C@H](C(=O)O)C[C@@H]2CCCC[C@@H]21)C(=O)OCC
inactive: [1] | [2] | [3] | [4]

CC(C)NCC(O)COc1cccc2[nH]ccc12 (stereo not drawn)
inactive: [1] | [2] | [3] | [4]

O=NN(CCCl)C(=O)NCCCl
inactive: [1] | [2] | [3] | [4]

CCCCOCCOCCOCc1cc2c(cc1CCC)OCO2
inactive: [1] | [2] | [3] | [4]

Cc1c(OCC(F)(F)F)ccnc1CS(=O)c1nc2ccccc2[nH]1 (stereo not drawn)
inactive: [1] | [2] | [3] | [4]

CNCCCN1c2ccccc2CCc2ccccc21
inactive: [1] | [2] | [3] | [4]

COc1ccc2nc(S(=O)Cc3ncc(C)c(OC)c3C)[nH]c2c1 (stereo not drawn)
inactive: [1] | [2] | [3] | [4]

CC(=O)OCC(CCn1cnc2cnc(N)nc21)COC(C)=O
inactive: [1] | [2] | [3] | [4]

CC(C)(C#N)c1cc(Cn2cncn2)cc(C(C)(C)C#N)c1
inactive: [1] | [2] | [3] | [4]

O=C(O)c1cn(C2CC2)c2cc(N3CCNCC3)c(F)cc2c1=O
inactive: [1] | [2] | [3] | [4]

CC(C)Nc1cccnc1N1CCN(C(=O)c2cc3cc(NS(C)(=O)=O)ccc3[nH]2)CC1
inactive: [1] | [2] | [3] | [4]

CCOC(=O)[C@H](CCc1ccccc1)N[C@@H](C)C(=O)N1Cc2ccccc2C[C@H]1C(=O)O
inactive: [1] | [2] | [3] | [4]

COc1cc(C(=O)NCc2ccc(OCCN(C)C)cc2)cc(OC)c1OC
inactive: [1] | [2] | [3] | [4]

COC(=O)[C@@H]1CC2=CC(=O)CC[C@]2(C)[C@@]23O[C@@H]2C[C@@]2(C)[C@@H](CC[C@@]24CCC(=O)O4)[C@H]13
inactive: [1] | [2] | [3] | [4]

CC(CN1c2ccccc2Sc2ccccc21)N(C)C (stereo not drawn)
inactive: [1] | [2] | [3] | [4]

CCn1cc(C(=O)O)c(=O)c2ccc(C)nc21
inactive: [1] | [2] | [3] | [4]

O=C1C(=O)c2ccccc2C(O)=C1C1CCC(c2ccc(Cl)cc2)CC1 (stereo not drawn)
inactive: [1] | [2] | [3] | [4]

Cc1cn([C@H]2C[C@H](N=[N+]=[N-])[C@@H](CO)O2)c(=O)[nH]c1=O
inactive: [1] | [2] | [3] | [4]

C=C(CC)C(=O)c1ccc(OCC(=O)O)c(Cl)c1Cl
inactive: [1] | [2] | [3] | [4]

CO/N=C1\CN(c2nc3c(cc2F)c(=O)c(C(=O)O)cn3C2CC2)CC1CN (stereo not drawn)
inactive: [1] | [2] | [3] | [4]

C[C@H]1O[C@H](O[C@H]2[C@H](O)[C@@H](O)[C@@H](O[C@H]3[C@H](O)[C@@H](O)[C@H](O)O[C@@H]3CO)O[C@@H]2CO)[C@H](O)[C@@H](O)[C@@H]1N[C@H]1C=C(CO)[C@@H](O)[C@H](O)[C@H]1O
inactive: [1] | [2] | [3] | [4]

C=C(c1ccc(C(=O)O)cc1)c1cc2c(cc1C)C(C)(C)CCC2(C)C
inactive: [1] | [2] | [3] | [4]

CN(C)CC/C=C1\c2ccccc2COc2ccccc21
inactive: [1] | [2] | [3] | [4]

CN(C)CCc1c[nH]c2ccc(C[C@H]3COC(=O)N3)cc12
inactive: [1] | [2] | [3] | [4]

O=c1[nH]cnc2c1ncn2[C@H]1CC[C@@H](CO)O1
inactive: [1] | [2] | [3] | [4]

CCCN(CCc1cccs1)[C@H]1CCc2c(O)cccc2C1
inactive: [1] | [2] | [3] | [4]

NC[C@H](O)c1ccc(O)c(O)c1
inactive: [1] | [2] | [3] | [4]

CN1CCN(C2=Nc3ccccc3Oc3ccc(Cl)cc32)CC1
inactive: [1] | [2] | [3] | [4]

CO[C@@H](C(=O)N1Cc2[nH]nc(NC(=O)c3ccc(N4CCN(C)CC4)cc3)c2C1)c1ccccc1
inactive: [1] | [4]
active: [2] 4.85 µM | [3] 6.85 µM

CN(N=O)C(=O)N[C@@H]1[C@@H](O)[C@H](O)[C@@H](CO)O[C@@H]1O
inactive: [1] | [2] | [3] | [4]

CCCCC1=NC2(CCCC2)C(=O)N1Cc1ccc(-c2ccccc2-c2nn[nH]n2)cc1
inactive: [1] | [2] | [3] | [4]

COC(=O)N[C@H](C(=O)N[C@@H](Cc1ccccc1)[C@@H](O)CN(Cc1ccc(-c2ccccn2)cc1)NC(=O)[C@@H](NC(=O)OC)C(C)(C)C)C(C)(C)C
inactive: [1] | [2] | [3] | [4]

CN(C)CCC[C@@]1(c2ccc(F)cc2)OCc2cc(C#N)ccc21
inactive: [1] | [2] | [3] | [4]

Cc1ncc([N+](=O)[O-])n1CCO
inactive: [1] | [2] | [3] | [4]

N[C@@H](Cc1cc(I)c(Oc2cc(I)c(O)c(I)c2)c(I)c1)C(=O)O
inactive: [1] | [2] | [3] | [4]

CC/C(=C(\c1ccccc1)c1ccc(OCCN(C)C)cc1)c1ccccc1
inactive: [1] | [2] | [3] | [4]

CCCCc1nc(Cl)c(CO)n1Cc1ccc(-c2ccccc2-c2nn[nH]n2)cc1
inactive: [1] | [2] | [3] | [4]

C=C[C@H]1CN2CC[C@H]1C[C@@H]2[C@@H](O)c1ccnc2ccc(OC)cc12
inactive: [1] | [2] | [3] | [4]

O=C1NC(c2ccccc2)(c2ccccc2)C(=O)N1COP(=O)(O)O
inactive: [1] | [2] | [3] | [4]

Cc1ccc(C(=O)c2cc(O)c(O)c([N+](=O)[O-])c2)cc1
inactive: [1] | [2] | [3] | [4]

COc1ccc(OC)c(C(O)CNC(=O)CN)c1 (stereo not drawn)
inactive: [1] | [2] | [3] | [4]

CC(c1cc2ccccc2s1)N(O)C(N)=O (stereo not drawn)
inactive: [1] | [2] | [3] | [4]

COC(=O)Nc1nc2ccc(C(=O)c3ccccc3)cc2[nH]1
active: [2] 3.43 µM | [3] 6.85 µM | [4] 5.44 µM
inactive: [1]

COC(=O)CCc1ccc(OCC(O)CNC(C)C)cc1 (stereo not drawn)
inactive: [1] | [2] | [3] | [4]

CN(C)CCC=C1c2ccccc2C=Cc2ccccc21
inactive: [1] | [2] | [3] | [4]

Cc1nc(-c2ccc(OCC(C)C)c(C#N)c2)sc1C(=O)O
inactive: [1] | [2] | [3] | [4]

CCCNCC(O)COc1ccccc1C(=O)CCc1ccccc1 (stereo not drawn)
inactive: [1] | [2] | [3] | [4]

Cc1cc(C)cc(OCC2CNC(=O)O2)c1 (stereo not drawn)
inactive: [1] | [2] | [3] | [4]

NS(=O)(=O)c1cc2c(cc1Cl)NC=NS2(=O)=O
inactive: [1] | [2] | [3] | [4]

CCOC(=O)N1CCC(=C2c3ccc(Cl)cc3CCc3cccnc32)CC1
inactive: [1] | [2] | [3] | [4]

CN(C)CCc1c[nH]c2ccc(CS(=O)(=O)N3CCCC3)cc12
inactive: [1] | [2] | [3] | [4]

O=C(CCCN1CCC(O)(c2ccc(Cl)cc2)CC1)c1ccc(F)cc1
inactive: [1] | [2] | [3] | [4]

O=C1N=C(O)CN1/N=C/c1ccc(-c2ccc([N+](=O)[O-])cc2)o1
inactive: [1] | [2] | [3] | [4]

O=C(CCCCCCC(=O)Nc1ccccc1)NO
inactive: [1] | [4]
active: [2] 8.91 µM and 7.69 µM | [3] 7.69 µM

CC(C)(O)c1ccccc1CC[C@@H](SCC1(CC(=O)O)CC1)c1cccc(/C=C/c2ccc3ccc(Cl)cc3n2)c1
inactive: [1] | [2] | [3] | [4]

CC(=O)SC[C@@H](C)C(=O)N1CCC[C@H]1C(=O)N[C@@H](Cc1ccccc1)C(=O)O
inactive: [1] | [2] | [3] | [4]

C[C@@H](NCCCc1cccc(C(F)(F)F)c1)c1cccc2ccccc12
inactive: [1] | [2] | [3] | [4]

CN/C(=C\[N+](=O)[O-])NCCSCc1ccc(CN(C)C)o1
inactive: [1] | [2] | [3] | [4]

C[C@@H](O)[C@H]1C(=O)N2C(C(=O)O)=C(S[C@@H]3CN[C@H](C(=O)N(C)C)C3)[C@H](C)[C@H]12
inactive: [1] | [2] | [3] | [4]

Cc1ccsc1C(=CCCN1CCC[C@@H](C(=O)O)C1)c1sccc1C
inactive: [1] | [2] | [3] | [4]
